Compound activity: PubChem, The Scripps Research Institute Molecular Screening Center
PME-1 primary – blocks human protein phosphatase methylesterase 1; recombinant PME-1, FP-Rh probe fluorescence polarization; inhibition, % at 5.9 µM; 320,000 compounds, 0.53% hits; AID 2130;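 active = inhibition above the campaign mean of all compounds plus 3 SD, cut at about 26% in these data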;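 also: competitive labeling of PME-1 active site by serine hydrolase directed probe; 0% = PME-1 with DMSO and 100% = wells lacking PME-1 enzyme; inhibitors block probe labeling so polarization falls and inhibition rises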
Target sequence (Q9Y570 whole entry, looked up): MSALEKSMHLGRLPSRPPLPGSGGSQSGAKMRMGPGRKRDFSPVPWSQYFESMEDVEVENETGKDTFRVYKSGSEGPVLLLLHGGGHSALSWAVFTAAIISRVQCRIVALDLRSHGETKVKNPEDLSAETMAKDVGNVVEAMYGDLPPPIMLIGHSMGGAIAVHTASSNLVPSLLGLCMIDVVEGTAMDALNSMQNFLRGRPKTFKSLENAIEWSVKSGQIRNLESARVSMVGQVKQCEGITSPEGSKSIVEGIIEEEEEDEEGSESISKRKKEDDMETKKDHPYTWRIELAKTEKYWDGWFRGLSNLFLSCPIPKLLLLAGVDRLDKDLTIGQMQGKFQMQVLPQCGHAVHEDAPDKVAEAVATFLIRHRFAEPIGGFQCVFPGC
pPAFAH inh – inhibitors of human plasma PAF acetylhydrolase (pPAFAH) | Q13093 | recombinant pPAFAH, FP-rhodamine probe fluorescence polarization | inhibition, % at 3.39 µM | 330,000 compounds, 1.5% hits | AID 463082;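 active = inhibition above the mean inhibition across the screen plus 3 SD, cut at about 25% in these data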;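 also: inhibitors block binding of the rhodamine activity-based probe so polarization drops; 0% = enzyme with DMSO and 100% = wells lacking pPAFAH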
PAFAH1B2 inh – PAFAH1B2 (human) inhibition | P68402 | recombinant PAFAH1B2, FP-rhodamine activity probe, fluorescence polarization | inhibition, % at 3.39 µM | 340,000 compounds, 1.2% hits;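 active = inhibition above the mean of all tested compounds plus 3 SD, cut at about 24% in these data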;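 also: 0% = enzyme with DMSO and 100% = wells lacking PAFAH1B2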
Fam108B inh – blocks mouse Fam108B hydrolase in RBBP9 counter-screen | recombinant Fam108B, FP-Rh probe fluorescence polarization | inhibition, % at 9.51 µM | 300,000 compounds, 0.33% hits | AID 1947;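 active = inhibition above the screen mean inhibition plus 3 SD, computed separately per campaign, cut at about 18% in these data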;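 also: inhibitors lower polarization as less probe binds the enzyme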
PAFAH2 FP inh – PAFAH2 (human) inhibition; Q99487; inhibition, % at 3.39 µM; 340,000 compounds, 0.99% hits; recombinant PAFAH2, FP-rhodamine activity probe, fluorescence polarization;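 active = inhibition above the mean over all tested compounds plus 3 SD, cut at about 30% in these data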;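 also: inhibitors block probe labeling of enzyme so polarization drops; 0% = enzyme with DMSO and 100% = wells lacking PAFAH2 protein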
PAFAH1B3 inh – blocks human PAF acetylhydrolase 1B catalytic subunit 3; recombinant PAFAH1B3, FP-rhodamine probe, fluorescence polarization; Q15102; inhibition, % at 3.39 µM; 340,000 compounds, 0.28% hits;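 active = inhibition above the screen-wide average of all tested compounds plus 3 SD, cut at about 25% in these data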;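 also: 0% = enzyme with DMSO only and 100% = wells lacking PAFAH1B3 protein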
PAFAH2 confirm – PAFAH2 (human) inhibition, confirmed | shares compounds with PAFAH2 FP inh | 2,300 compounds, 65% hits | inhibition, % at 3.39 µM | recombinant PAFAH2, FP-rhodamine activity probe, fluorescence polarization;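 active = mean inhibition over three repeats above a set limit taken from the earlier primary screen, cut at about 30% in these data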;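 also: inhibitor blocks binding of rhodamine activity probe so polarization falls; 0% = enzyme with DMSO and 100% = wells lacking PAFAH2 protein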
Starred values were filed as active, the others as inactive; · = no result given. Only some compounds are listed: those with a hit (about 2.9% of all), similar ones and a draw of the others.

SMILES | PME-1 primary | pPAFAH inh | PAFAH1B2 inh | Fam108B inh | PAFAH2 FP inh | PAFAH1B3 inh | PAFAH2 confirm
CC1(C(=O)OCC(=O)Nc2ccccc2)CC1(Cl)Cl (stereo unspecified) | -1 | 4 | 1 | -1 | 56* | 2 | 51*
C=CC[C@H]1C=C[C@@H](C(C(=O)OC)C(=O)OC)CN1C(C)=O | · | · | 3 | · | 5 | 6 | ·
Cc1ccc(-n2nc(C(=O)O)cc2-c2ccccc2)cc1 | -4 | 6 | 19 | 3 | 5 | 6 | ·
CN(C)S(=O)(=O)c1cccc(NC(=O)COC(=O)/C=C/c2ccc3c(c2)OCO3)c1 | 1 | 6 | -1 | -4 | 74* | 2 | 62*
O=C(COC(=O)c1cccc(N2C(=O)C3CC=CCC3C2=O)c1)c1ccccc1 (stereo unspecified) | 2 | 5 | 4 | -1 | 35* | 13 | 27
O=c1cc(-c2ccc(O)c(O)c2)oc2ccc3ccccc3c12 | · | · | -2 | · | 35* | 6 | 47*
Cc1ccc(NC(=S)NCCN2CCOCC2)cc1F | 4 | 2 | 5 | 4 | 5 | 8 | ·
Nc1cc(Cl)ccc1C(=O)OCC(=O)NC1CCCCCCC1 | -1 | 7 | 1 | · | 47* | 0 | 41*
O=S(=O)(NCCc1ccccn1)c1ccc(F)c(F)c1 | 5 | 11 | 3 | 2 | 5 | 2 | ·
CCCOC(=O)c1sc2nc3c(cc2c1N)C(=O)CCC3 | -1 | 3 | 0 | 3 | 3 | 3 | ·
Cc1cc(C)nc(NS(=O)(=O)c2ccc(NC(=O)C3COc4ccccc4O3)cc2)n1 (stereo unspecified) | -3 | 4 | · | -13 | · | · | ·
CCCN1CCC(=NNc2ccc(C(=O)O)cc2)CC1 | 2 | 3 | 3 | -1 | 35* | 12 | 3
Cc1ccc(C(=O)OCC(=O)NC(C)C)cc1S(=O)(=O)N1CCOCC1 | -1 | 11 | 1 | 2 | 32* | 1 | 23
O=C(Nc1cccc(-c2nc3ccccc3c(=O)o2)c1)c1ccccc1 | -13 | -13 | -8 | -41 | -21 | -18 | ·
CCN(CC)c1ccc(S(=O)(=O)N2CCOCC2)cc1NC(=O)CN1C(=O)NC2(CCC(C)CC2)C1=O (stereo unspecified) | 4 | 1 | 5 | 1 | -1 | 4 | ·
CC(=O)c1ccc(NS(=O)(=O)c2ccc(C)cc2)cc1 | -4 | -1 | 13 | -2 | -8 | 3 | ·
CCCCn1c(N)c(N(CCOC)C(=O)c2cccc(N3C(=O)c4ccccc4C3=O)c2)c(=O)[nH]c1=O | -5 | 6 | -3 | 3 | 45* | 3 | -2
Cc1csc(NC(=O)CSC2=NS(=O)(=O)c3ccccc3N2)n1 | 2 | 0 | 4 | 4 | -3 | 11 | ·
COc1cc(NS(=O)(=O)c2ccc(-c3ccc(=O)[nH]n3)o2)cc(OC)c1OC | -7 | 6 | -7 | -1 | 6 | 2 | ·
O=C(COC(=O)c1ccccc1C(=O)N1CCN(c2ccccc2)CC1)Nc1ccccc1 | -3 | 5 | 5 | -2 | 63* | 11 | 60*
N#CC1(NC(=O)COC(=O)c2ccc(-c3ccc(O)cc3)cc2)CCCCC1 | -12 | 7 | -2 | · | 76* | 0 | 72*
O=C(COC(=O)/C=C/c1cccc(Cl)c1)Nc1cccc(S(=O)(=O)NC2=NCCC2)c1 | -3 | 0 | 1 | · | 25 | -2 | ·
COc1cc(/C=C/C(=O)OCC(=O)Nc2ccc3c(c2)OCO3)ccc1O | · | 5 | -1 | · | 82* | 3 | 74*
O=C(COC(=O)CCc1c[nH]c(=O)[nH]1)Nc1cccc(Cl)c1 | -7 | -3 | -3 | -1 | 35* | -9 | 29
O=C(Oc1ccc2ccc(=O)oc2c1)c1ccc([N+](=O)[O-])cc1 | -1 | 0 | -2 | 2 | -7 | -1 | ·
N#C/C(=C\c1c(Cl)cccc1Cl)c1nc2ccccc2o1 | 7 | 1 | -2 | 2 | 33* | 0 | 33*
C[C@H]1COC(=O)[C@@H](Cc2ccc(F)cc2)C/C=C\C[C@@H](CC(=O)NCCO)C(=O)N1 | · | 2 | 2 | · | 7 | -6 | ·
O=c1cc(-c2ccc(O)cc2)oc2cc(O)cc(O)c12 | -19 | 2 | 1 | 1 | -1 | 12 | ·
